{
  "source": "PubChem BioAssay (NCI)",
  "note": "About 79,000 compounds went through this panel and 15% of them were active in at least one assay; those are over-represented in the sample as a whole. The source made the active and inactive calls. Rule as the data show it: active = growth inhibition above about 70%; inactive = the rest.",
  "data": [
    {"test": "NCI Yeast Anticancer Drug Screen. Data for the wt2 strain (AID 169);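 also: 0% = growth of vehicle-treated yeast cultures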", "conditions": "S. cerevisiae wt2 strain growth inhibition; at 11.0 µM; active compounds read high", "in_short": "(§1)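 Genetically defined yeast strains from a DNA-repair/cell-cycle panel were used. Compound-exposed yeast growth was measured, and the inhibition was calculated relative to vehicle treatment.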", "values": [
      {"compound": "CCN(CC)CC[n+]1ccc2c(C)c3[nH]c4ccc(O)cc4c3c(C)c2c1", "growth inhibition": "-1% (inactive)"},
      {"compound": "O=[n+]1c2ccc(Cl)cc2n([O-])c2ccc(Cl)cc21", "growth inhibition": "0% (inactive)"},
      {"compound": "CCOP(=O)(OCC)C(Cc1ccccc1)N=C(c1ccccc1)c1ccccc1", "note": "(stereo not drawn)", "growth inhibition": "-2% (inactive)"},
      {"compound": "CC[C@@]1(O)C(=O)OCc2c1cc1n(c2=O)Cc2cc3c(N)cccc3nc2-1", "growth inhibition": "-8% (inactive)"},
      {"compound": "COC1C=COC2(C)Oc3c(C)c(O)c4c(c3C2=O)/C(=N/C2CCC(O)OC2C)C=C(NC(=O)/C(C)=C\\C(=O)C2CC2C(O)C(C)C(O)C(C)C(OC(C)=O)C1C)C4=O", "note": "(stereo not drawn)", "growth inhibition": "0% (inactive)"},
      {"compound": "COc1cc2c(c(OC)c1OC)-c1c(cc3c(c1OC)OCO3)CC(C)C(C)(O)C2OC(=O)c1ccccc1", "note": "(stereo not drawn)", "growth inhibition": "-29% (inactive)"},
      {"compound": "O=c1ssc2ncccc12", "growth inhibition": "15% (inactive)"},
      {"compound": "O=C1C2C(C(=O)N1c1ccc(OCc3ccccc3)cc1)C1c3ccccc3C2C2CCCCN21", "note": "(stereo not drawn)", "growth inhibition": "-6% (inactive)"},
      {"compound": "COc1ccc(-c2cn(-c3ccc(I)cc3)c3ncnc(N)c23)cc1", "growth inhibition": "-10% (inactive)"},
      {"compound": "CCOC(=O)C(NC(=O)c1ccccc1)(N1CCN(c2cc3c(cc2F)c(=O)c(C(=O)O)cn3C2CC2)CC1)C(F)(F)F", "note": "(stereo not drawn)", "growth inhibition": "-2% (inactive)"},
      {"compound": "C/C(=N\\O)C1CC2C=C(C#N)C1N(Cc1ccccc1)C2", "note": "(stereo not drawn)", "growth inhibition": "-3% (inactive)"},
      {"compound": "CC/C(=C(\\c1ccccc1)c1ccc(OCCN(C)C)cc1)c1ccccc1", "growth inhibition": "55% (inactive)"},
      {"compound": "COc1ccccc1N=NC(C(=O)c1ccccc1)C(=O)c1ccccc1", "growth inhibition": "-6% (inactive)"},
      {"compound": "CC(O)C(O)C(O)C(/C=N\\Nc1ccccc1)=N/Nc1ccccc1", "note": "(stereo not drawn)", "growth inhibition": "10% (inactive)"},
      {"compound": "COc1ccc(/C=C2\\SC(=S)N(/C=C/c3nc4ccccc4[nH]c3=O)C2=O)cc1OC", "growth inhibition": "28% (inactive)"},
      {"compound": "N#CN=Nc1cc(Cl)c(N=NC#N)cc1Cl", "growth inhibition": "0% (inactive)"},
      {"compound": "Cc1ccc(S(=O)(=O)Oc2cc(Cl)c(Cl)cc2Cl)cc1", "growth inhibition": "-14% (inactive)"},
      {"compound": "c1ccc2c(c1)Oc1cccc3cccc-2c13", "growth inhibition": "1% (inactive)"},
      {"compound": "O=C(c1ccc(Cl)cc1Cl)C(Cl)Cl", "growth inhibition": "16% (inactive)"},
      {"compound": "CC(C)C1=CCC2C(=C1)CCC1C(C)(C(=O)O)CCCC21C", "note": "(stereo not drawn) (tested in a mixture with another compound)", "growth inhibition": "-56% (inactive)"},
      {"compound": "COc1cc(/C=C2\\CCc3ccccc3C2=O)cc(OC)c1OC", "growth inhibition": "-10% (inactive)"},
      {"compound": "CC(=O)[O][Bi]([c]1ccccc1)[c]1ccccc1", "growth inhibition": "79% (active)"},
      {"compound": "S=C(N/N=C/c1ccccn1)Nc1ccc(Cl)cc1", "growth inhibition": "-4% (inactive)"},
      {"compound": "COc1cc(CC2CC(c3ccc4c(c3)OCO4)OC2=O)cc(OC)c1OC", "note": "(stereo not drawn)", "growth inhibition": "-3% (inactive)"},
      {"compound": "CNC1C(OC2C(OC3C(O)C(O)C(N=C(N)N)C(O)C3N=C(N)N)OC(C)C2(O)CO)OC(CO)C(O)C1O", "note": "(stereo not drawn)", "growth inhibition": "-1% (inactive)"},
      {"compound": "NNC(=O)CCc1ccc2ccc3ccccc3c2c1", "growth inhibition": "2% (inactive)"},
      {"compound": "Oc1ccc2ccccc2c1C(c1ccc(Cl)cc1)c1c(O)ccc2ccccc12", "growth inhibition": "-20% (inactive)"},
      {"compound": "CCCCN(CCCC)CCSc1ccc(Cl)cc1", "growth inhibition": "13% (inactive)"},
      {"compound": "CCC(C)COC(=O)c1ccc(N=Cc2ccc(C=Nc3ccc(C(=O)OCC(C)CC)cc3)cc2)cc1", "note": "(stereo not drawn)", "growth inhibition": "0% (inactive)"},
      {"compound": "CC1(C)C(=O)OC(n2cc(F)c(=O)[nH]c2=O)C1=O", "note": "(stereo not drawn)", "growth inhibition": "17% (inactive)"},
      {"compound": "O=[N+]([O-])CC(SCc1ccccc1)c1ccc2c(c1)OCO2", "note": "(stereo not drawn)", "growth inhibition": "47% (inactive)"},
      {"compound": "COc1cc2c(cc1[N+](=O)[O-])C(=O)C(Br)(Br)CCC2", "growth inhibition": "90% (active)"},
      {"compound": "OCC1OC(OCC(O)C(O)C(O)C(/C=N/Nc2ccccc2)=N/Nc2ccccc2)C(O)C(O)C1O", "note": "(stereo not drawn)", "growth inhibition": "20% (inactive)"},
      {"compound": "COc1ccc(N=C2C(=O)Nc3ccc(Br)cc32)cc1", "growth inhibition": "9% (inactive)"},
      {"compound": "Cn1c(=O)c2ccccc2c2ccccc21", "growth inhibition": "-2% (inactive)"},
      {"compound": "CC[n+]1ccc2c(C)c3[nH]c4ccc(O)cc4c3c(C)c2c1", "growth inhibition": "-3% (inactive)"},
      {"compound": "CC(=O)ON1C(=O)c2cccc3cccc(c23)C1=O", "growth inhibition": "20% (inactive)"},
      {"compound": "COc1ccc2ccc3ccccc3c2c1C=O", "growth inhibition": "-4% (inactive)"},
      {"compound": "OC1CCCc2c1cc1ccc3cccc4ccc2c1c34", "note": "(stereo not drawn)", "growth inhibition": "100% (active)"}
    ]},
    {"test": "NCI Yeast Anticancer Drug Screen. Data for the wt2 strain (AID 169);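 also: 0% = growth of vehicle-treated yeast cultures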", "conditions": "S. cerevisiae wt2 strain growth inhibition; at 33.0 µM; active compounds read high", "in_short": "as §1", "values": [
      {"compound": "CCN(CC)CC[n+]1ccc2c(C)c3[nH]c4ccc(O)cc4c3c(C)c2c1", "growth inhibition": "2% (inactive)"},
      {"compound": "O=[n+]1c2ccc(Cl)cc2n([O-])c2ccc(Cl)cc21", "growth inhibition": "-5% (inactive)"},
      {"compound": "CCOP(=O)(OCC)C(Cc1ccccc1)N=C(c1ccccc1)c1ccccc1", "note": "(stereo not drawn)", "growth inhibition": "97% (active)"},
      {"compound": "CC[C@@]1(O)C(=O)OCc2c1cc1n(c2=O)Cc2cc3c(N)cccc3nc2-1", "growth inhibition": "-3% (inactive)"},
      {"compound": "COC1C=COC2(C)Oc3c(C)c(O)c4c(c3C2=O)/C(=N/C2CCC(O)OC2C)C=C(NC(=O)/C(C)=C\\C(=O)C2CC2C(O)C(C)C(O)C(C)C(OC(C)=O)C1C)C4=O", "note": "(stereo not drawn)", "growth inhibition": "28% (inactive)"},
      {"compound": "COc1cc2c(c(OC)c1OC)-c1c(cc3c(c1OC)OCO3)CC(C)C(C)(O)C2OC(=O)c1ccccc1", "note": "(stereo not drawn)", "growth inhibition": "33% (inactive)"},
      {"compound": "O=c1ssc2ncccc12", "growth inhibition": "57% (inactive)"},
      {"compound": "O=C1C2C(C(=O)N1c1ccc(OCc3ccccc3)cc1)C1c3ccccc3C2C2CCCCN21", "note": "(stereo not drawn)", "growth inhibition": "18% (inactive)"},
      {"compound": "COc1ccc(-c2cn(-c3ccc(I)cc3)c3ncnc(N)c23)cc1", "growth inhibition": "-8% (inactive)"},
      {"compound": "CCOC(=O)C(NC(=O)c1ccccc1)(N1CCN(c2cc3c(cc2F)c(=O)c(C(=O)O)cn3C2CC2)CC1)C(F)(F)F", "note": "(stereo not drawn)", "growth inhibition": "-2% (inactive)"},
      {"compound": "C/C(=N\\O)C1CC2C=C(C#N)C1N(Cc1ccccc1)C2", "note": "(stereo not drawn)", "growth inhibition": "-2% (inactive)"},
      {"compound": "CC/C(=C(\\c1ccccc1)c1ccc(OCCN(C)C)cc1)c1ccccc1", "growth inhibition": "98% (active)"},
      {"compound": "COc1ccccc1N=NC(C(=O)c1ccccc1)C(=O)c1ccccc1", "growth inhibition": "92% (active)"},
      {"compound": "CC(O)C(O)C(O)C(/C=N\\Nc1ccccc1)=N/Nc1ccccc1", "note": "(stereo not drawn)", "growth inhibition": "38% (inactive)"},
      {"compound": "COc1ccc(/C=C2\\SC(=S)N(/C=C/c3nc4ccccc4[nH]c3=O)C2=O)cc1OC", "growth inhibition": "80% (active)"},
      {"compound": "N#CN=Nc1cc(Cl)c(N=NC#N)cc1Cl", "growth inhibition": "3% (inactive)"},
      {"compound": "Cc1ccc(S(=O)(=O)Oc2cc(Cl)c(Cl)cc2Cl)cc1", "growth inhibition": "-9% (inactive)"},
      {"compound": "c1ccc2c(c1)Oc1cccc3cccc-2c13", "growth inhibition": "15% (inactive)"},
      {"compound": "O=C(c1ccc(Cl)cc1Cl)C(Cl)Cl", "growth inhibition": "71% (active)"},
      {"compound": "CC(C)C1=CCC2C(=C1)CCC1C(C)(C(=O)O)CCCC21C", "note": "(stereo not drawn) (tested in a mixture with another compound)", "growth inhibition": "63% (inactive)"},
      {"compound": "COc1cc(/C=C2\\CCc3ccccc3C2=O)cc(OC)c1OC", "growth inhibition": "13% (inactive)"},
      {"compound": "CC(=O)[O][Bi]([c]1ccccc1)[c]1ccccc1", "growth inhibition": "96% (active)"},
      {"compound": "S=C(N/N=C/c1ccccn1)Nc1ccc(Cl)cc1", "growth inhibition": "9% (inactive)"},
      {"compound": "COc1cc(CC2CC(c3ccc4c(c3)OCO4)OC2=O)cc(OC)c1OC", "note": "(stereo not drawn)", "growth inhibition": "-5% (inactive)"},
      {"compound": "CNC1C(OC2C(OC3C(O)C(O)C(N=C(N)N)C(O)C3N=C(N)N)OC(C)C2(O)CO)OC(CO)C(O)C1O", "note": "(stereo not drawn)", "growth inhibition": "34% (inactive)"},
      {"compound": "NNC(=O)CCc1ccc2ccc3ccccc3c2c1", "growth inhibition": "6% (inactive)"},
      {"compound": "Oc1ccc2ccccc2c1C(c1ccc(Cl)cc1)c1c(O)ccc2ccccc12", "growth inhibition": "16% (inactive)"},
      {"compound": "CCCCN(CCCC)CCSc1ccc(Cl)cc1", "growth inhibition": "45% (inactive)"},
      {"compound": "CCC(C)COC(=O)c1ccc(N=Cc2ccc(C=Nc3ccc(C(=O)OCC(C)CC)cc3)cc2)cc1", "note": "(stereo not drawn)", "growth inhibition": "2% (inactive)"},
      {"compound": "CC1(C)C(=O)OC(n2cc(F)c(=O)[nH]c2=O)C1=O", "note": "(stereo not drawn)", "growth inhibition": "43% (inactive)"},
      {"compound": "O=[N+]([O-])CC(SCc1ccccc1)c1ccc2c(c1)OCO2", "note": "(stereo not drawn)", "growth inhibition": "97% (active)"},
      {"compound": "COc1cc2c(cc1[N+](=O)[O-])C(=O)C(Br)(Br)CCC2", "growth inhibition": "99% (active)"},
      {"compound": "OCC1OC(OCC(O)C(O)C(O)C(/C=N/Nc2ccccc2)=N/Nc2ccccc2)C(O)C(O)C1O", "note": "(stereo not drawn)", "growth inhibition": "17% (inactive)"},
      {"compound": "COc1ccc(N=C2C(=O)Nc3ccc(Br)cc32)cc1", "growth inhibition": "20% (inactive)"},
      {"compound": "Cn1c(=O)c2ccccc2c2ccccc21", "growth inhibition": "21% (inactive)"},
      {"compound": "CC[n+]1ccc2c(C)c3[nH]c4ccc(O)cc4c3c(C)c2c1", "growth inhibition": "-1% (inactive)"},
      {"compound": "CC(=O)ON1C(=O)c2cccc3cccc(c23)C1=O", "growth inhibition": "95% (active)"},
      {"compound": "COc1ccc2ccc3ccccc3c2c1C=O", "growth inhibition": "-4% (inactive)"},
      {"compound": "OC1CCCc2c1cc1ccc3cccc4ccc2c1c34", "note": "(stereo not drawn)", "growth inhibition": "98% (active)"}
    ]}
  ]
}
